The source of these data is PubChem BioAssay (NCATS).

Structures are written as SMILES. Several values for one entry are separate records, joined by “and”; a condition that tells them apart may be missing. Equal entries are not always repeated. Results filed as inconclusive are left out. Activity calls are given as the source filed them. Unless noted, calls follow the shape of the dose curve; as a rule, active = well fitted curve in the direction sought with a large enough effect; inconclusive = small, poorly fitted or top-dose-only effect, or another doubt; inactive = no such curve, though single readings can be large; an effect the other way counts as inactive or inconclusive.

Assay [1] is described as follows: Cellular Toxicity (caspase-3) HepG2 (AID 654).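 Also: cells exposed to compound for 16 hours before reading; 0% = DMSO alone and 100% = caspase signal from 100 µM tamoxifen.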 To be noted: HepG2 caspase-3 activation, luminescence, 0% = DMSO only, 100% = tamoxifen; series mostly up to 92.2 µM. An outline of the steps:
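Concentration-response AC50 values reflect caspase-3/7 induction in HepG2 cells after 16 hours of compound exposure, quantified by luminescence from liberated aminoluciferin and referenced to 100 uM tamoxifen as full stimulation.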

Assay [2] is described as follows: Cellular Toxicity (caspase-3) HUV-EC-C (AID 656). To be noted: HUV-EC-C cells, caspase-3 activation (apoptosis), vehicle = 0, 100 µM tamoxifen = 100%; series mostly up to 92.2 µM. An outline of the steps: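 HUV-EC-C cells (1000/well) in complete medium, compound-treated 16 h at 37 °C; caspase-3/7 activity read by Caspase-Glo 3/7 luminescence. Normalized to DMSO (basal) and 100 uM tamoxifen (100%); AC50 from Hill-equation concentration-response fits.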

Assay [3] is described as follows: Cellular Toxicity (caspase-3) SHSY5Y (AID 657). The note with it: SH-SY5Y caspase-3 activation, DMSO zero, 10 µM staurosporine = 100%; series mostly up to 91.7 µM. Summed up:
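SH-SY5Y human neuroblastoma cells, 1500/well, exposed to compound for 16 hours at 37 °C in complete medium. Caspase-3/7 activity read by Caspase-Glo luminescence after 1 hr at room temperature, normalized to DMSO and 10 uM staurosporine; AC50 from Hill fit.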

The nature of assay [4]: Cellular Toxicity (caspase-3) BJ (AID 658). To be noted: BJ fibroblasts, luminescence, normalized: DMSO 0%, staurosporine 100%; series mostly up to 91.7 µM. An outline of the steps: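 Plated BJ cells (1000/well) rested 5 hr, received compound for 16 hr at 37 °C, then Caspase-Glo 3/7 reagent for 1 hr at room temperature before luminescence reading.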
The nature of assay [5]: Cellular Toxicity (caspase-3) MRC-5 (AID 659). The note with it: MRC-5 cells, luminescence, normalized: DMSO 0%, 10 µM staurosporine 100%; series mostly up to 91.7 µM. An outline of the steps:
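Apoptosis readout in MRC-5 cells: luciferase light generated after caspase 3/7 cleaves a peptide-aminoluciferin substrate, measured post 16 hr compound incubation at 37 °C.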

The nature of assay [6]: Cellular Toxicity (caspase-3) SK-N-SH (AID 661). To be noted: SK-N-SH caspase-3 activation, qHTS, DMSO as zero, staurosporine as full; series mostly up to 91.7 µM. Summed up:
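Apoptosis readout in SK-N-SH neuroblastoma: Caspase-Glo 3/7 luminescence following 16 hr treatment in complete culture medium. Normalization used DMSO and 10 uM staurosporine controls.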

Assay [7] is described as follows: Cellular Toxicity (caspase-3) H-4-II-E (AID 663).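 Also: cells exposed to compound for 16 hr before readout.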 To be noted: H-4-II-E rat hepatoma, scaled: DMSO 0%, 100 µM tamoxifen 100%; series mostly up to 92.2 µM. Summed up: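 Caspase 3/7 activation measured in H-4-II-E cells in complete culture medium after 16 hr treatment at 37 °C, using luciferase-coupled substrate readout; AC50 values come from Hill-equation fits of normalized concentration-response data.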

Assay [8] in a line: Cellular Toxicity (caspase-3) Hek293 (AID 664).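 Also: cells exposed to compound for 16 h at 37 °C before readout.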 To be noted: HEK293 caspase-3 activation, DMSO = 0%, 100 µM tamoxifen = 100%; series mostly up to 92.2 µM. Summed up:
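Apoptosis readout: Caspase-Glo 3/7 signal in human HEK293 cells following 16-hour compound incubation. Responses scaled between DMSO baseline and 100 uM tamoxifen.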

Assay [9] is described as follows: Cellular Toxicity (caspase-3) N2a (AID 665).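 Also: compound exposure lasted 16 h at 37 °C before readout.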 To be noted: N2a cells, luminescence, normalized: DMSO 0%, 10 µM staurosporine 100%; series mostly up to 92.2 µM. Summed up:
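Concentration-response qHTS: compound-induced caspase-3/7 luminescence in N2a cells (16 h, 37 °C), relative to DMSO and 10 uM staurosporine controls; AC50 obtained using the standard Hill equation.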

For assay [10], the target named is Peroxisome proliferator-activated receptor delta (Homo sapiens) (UniProt Q03181). As to the kind of experiment: qHTS assay for small molecule agonists of peroxisome proliferator-activated receptor delta signaling (AID 588534; calls by dose curve;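 also: 0% = DMSO basal wells and 100% = positive control agonist at 10 µM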). The note with it: HEK293T PPARdelta-UAS-bla, beta-lactamase ratio, 18 h; series mostly up to 76.7 µM. Summed up: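 EC50 and efficacy values derive from Hill fits of a concentration series in a beta-lactamase reporter cell assay. Exposure is 18 hrs at 37 C, with CCF4 fluorescence as the readout.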
In general terms: In qHTS, concentration-response curves come from the screen itself.

The nature of assay [11]: qHTS assay for small molecule antagonists of peroxisome proliferator-activated receptor delta signaling (AID 588535; active = well fitted inhibition curve with a large enough effect in the signal ratio, with a control signal flat, not every such curve was filed as active; the % refers to the signal ratio;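 as to max response: cells co-treated with a PPAR-delta agonist as stimulator during compound exposure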). The note with it: HEK293T PPARd-UAS-bla, beta-lactamase FRET ratio, 18 h; 460 nm channel. An outline of the steps:
(§1)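 Compounds tested in titration on PPAR-delta-UAS-bla HEK293T cells grown in charcoal/dextran-stripped serum (2%); beta-lactamase activity read via CCF4 emission at 460 and 530 nm.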

The target in assay [12] is Peroxisome proliferator-activated receptor delta (Homo sapiens) (UniProt Q03181). The assay is described as above. To be noted: HEK293T PPARd-UAS-bla, beta-lactamase FRET ratio, 18 h; series mostly up to 76.7 µM. Summed up:
as §1

For assay [13], the target named is Vitamin D3 receptor (Homo sapiens) (UniProt P11473). The assay is described as follows: qHTS assay for small molecule antagonists of vitamin D receptor signaling (AID 588541; calls by dose curve;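 also: receptor activated by calcitriol during compound treatment; % is scaled to controls: 0 for no effect and ±100 for the full control effect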). To be noted: HEK293T VDR-UAS-bla, beta-lactamase ratio, antagonist mode; series mostly up to 76.7 µM. Summed up: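 VDR-UAS-bla HEK293T cells (2000/well, 2% charcoal-stripped FBS) were treated with titrated compounds plus 1-alpha,25-dihydroxyvitamin D3 (50 nM or 3 nM final) for 16 h at 37 C. CCF4 beta-lactamase fluorescence was read; Hill fits gave IC50.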

In assay [14] the target is Thyroid hormone receptor beta (Homo sapiens) (UniProt P10828). As to the kind of experiment: qHTS assay for small molecule agonists of thyroid hormone receptor beta signaling (AID 588545; calls by dose curve). To be noted: TR-UAS-bla GripTite HEK 293, beta-lactamase ratio, agonist mode, 18 h; series mostly up to 76.7 µM. An outline of the steps: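 Agonist-mode beta-lactamase reporter assay, HEK 293 cells, 2% charcoal/dextran FBS; cells plated 4 hrs, compound 18 hrs at 37 C, CCF4 2 hrs RT. Normalized to 10 nM T3 (100%) and DMSO (0%); Hill fit gives EC50, efficacy.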

Assay [15] in a line: qHTS assay for small molecule activators of the p53 signaling pathway (AID 651743; active = well fitted activation curve with a large enough effect in the signal ratio, not every such curve was filed as active; the % refers to the signal ratio; also: % of control where 0% means no effect). The note with it: HCT-116 p53RE-bla, beta-lactamase FRET ratio, 16 h; activation: stronger effect = higher value. An outline of the steps:
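Here HCT-116 cells with an integrated p53-responsive beta-lactamase gene were incubated with compounds (16 hours, 37 C) after a 5-hour plating period; beta-lactamase activity was detected as fluorescence intensity via B/G FRET substrate.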

Assay [16] is described as follows: qHTS assay for small molecule activators of the nuclear factor-kappa B (NF-kB) signaling pathway (AID 651749; active = well fitted activation curve with a large enough effect in the signal ratio; the % refers to the signal ratio; also: % of control where 0% means no effect). The note with it: NF-kB-bla ME-180 cells, beta-lactamase FRET ratio, 16 h; activation: stronger effect = higher value. Summed up: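 Beta-lactamase reporter expression, controlled by NF-kB response elements in ME-180 cells, was quantified fluorometrically via FRET disruption; cells at 2,000/well had been incubated with 23 nL test compound for 16 hr.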

Assay [17] deals with Tumor necrosis factor (Homo sapiens) (UniProt P01375). The assay is described as follows: qHTS assay to identify small molecules that stimulate Tumor Necrosis Factor-alpha (TNF-alpha) secretion (AID 651757; active = well fitted curve in the direction sought with a large enough effect in the signal ratio; the % refers to the signal ratio; also: 0% is about no effect). To be noted: Human cells, HTRF 665/615 ratio; series mostly up to 92.2 µM. An outline of the steps:
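Using 3000 THP-1 cells per well, compounds and controls were applied for 17 hrs at 37 C. Detection followed with two labeled anti-TNF-alpha antibodies (cryptate donor, XL665 acceptor) for 3 hr at room temperature, measured by TR-FRET.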

The nature of assay [18]: qHTS assay for environmental chemicals that activate the Aryl hydrocarbon Receptor (AhR) signaling pathway (AID 651777). Also: % of control where 0% means no effect; nearly all actives have a fitted effect of over 15% in size. To be noted: 1A2-DRE human hepatoma cells, luciferase, 24 h; activation: stronger effect = higher value. An outline of the steps:
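Luminescence (One-Glo, 30 min, room temperature) reports AhR-driven luciferase in stably transfected human hepatoma cells bearing DRE and CYP1A2 promoter. Cells (1,200/well) were treated with compound for 24 hr at 37 C in qHTS format.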

For assay [19], the target named is Peroxisome proliferator-activated receptor alpha (Homo sapiens) (UniProt Q07869). As to the kind of experiment: qHTS assay for small molecule agonists of the peroxisome proliferator-activated receptor alpha (PPARalpha) signaling pathway (AID 651778). Also: % of control where 0% means no effect. The note with it: PathHunter PPARalpha complementation, chemiluminescence, 6 h; stronger effect = higher value. Summed up:
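Cells plated at 2,000/well and held overnight at 37 C, 5% CO2, then compound added by pin tool for 6 hr; after PathHunter detection reagent and 60 min at room temperature, chemiluminescence from enzyme complementation was read.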

Assay [20] concerns the target Nuclear receptor subfamily 1 group I member 2 (Rattus norvegicus) (UniProt Q9R1A7). As to the kind of experiment: qHTS assay for small molecule activators of the rat pregnane X receptor (rPXR) signaling pathway (AID 651751; call rule not given here; also: 0% is about no effect). To be noted: rPXR reporter cells, luciferase (One-Glo), 24 h.

Sequence of Thyroid hormone receptor beta (Homo sapiens) (P10828 whole entry, looked up): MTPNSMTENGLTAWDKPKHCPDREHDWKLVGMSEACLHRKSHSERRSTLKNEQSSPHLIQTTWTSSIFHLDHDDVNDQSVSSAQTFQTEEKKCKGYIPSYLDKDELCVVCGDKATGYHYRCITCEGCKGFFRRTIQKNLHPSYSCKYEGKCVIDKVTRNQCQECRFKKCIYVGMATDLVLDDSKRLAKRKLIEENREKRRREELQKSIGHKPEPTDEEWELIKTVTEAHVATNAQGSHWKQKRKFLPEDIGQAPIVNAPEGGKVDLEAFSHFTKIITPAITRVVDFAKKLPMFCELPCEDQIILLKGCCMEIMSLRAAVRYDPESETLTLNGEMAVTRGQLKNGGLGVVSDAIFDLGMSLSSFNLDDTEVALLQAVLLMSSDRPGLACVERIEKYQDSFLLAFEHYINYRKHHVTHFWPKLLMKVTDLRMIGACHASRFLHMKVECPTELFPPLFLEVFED
Sequence of Peroxisome proliferator-activated receptor delta (Homo sapiens) (Q03181 whole entry, looked up): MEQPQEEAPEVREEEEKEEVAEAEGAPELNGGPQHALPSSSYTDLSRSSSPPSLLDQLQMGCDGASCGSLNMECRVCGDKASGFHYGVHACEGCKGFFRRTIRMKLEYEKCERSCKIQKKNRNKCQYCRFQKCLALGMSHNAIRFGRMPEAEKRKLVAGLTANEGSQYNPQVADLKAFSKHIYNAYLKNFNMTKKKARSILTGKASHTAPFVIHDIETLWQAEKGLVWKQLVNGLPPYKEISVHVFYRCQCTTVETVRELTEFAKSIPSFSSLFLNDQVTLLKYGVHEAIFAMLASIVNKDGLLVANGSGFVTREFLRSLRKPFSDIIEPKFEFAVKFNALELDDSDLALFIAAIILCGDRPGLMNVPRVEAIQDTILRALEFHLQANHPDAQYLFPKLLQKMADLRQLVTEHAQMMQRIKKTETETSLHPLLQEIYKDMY
Sequence of Peroxisome proliferator-activated receptor alpha (Homo sapiens) (Q07869 whole entry, looked up): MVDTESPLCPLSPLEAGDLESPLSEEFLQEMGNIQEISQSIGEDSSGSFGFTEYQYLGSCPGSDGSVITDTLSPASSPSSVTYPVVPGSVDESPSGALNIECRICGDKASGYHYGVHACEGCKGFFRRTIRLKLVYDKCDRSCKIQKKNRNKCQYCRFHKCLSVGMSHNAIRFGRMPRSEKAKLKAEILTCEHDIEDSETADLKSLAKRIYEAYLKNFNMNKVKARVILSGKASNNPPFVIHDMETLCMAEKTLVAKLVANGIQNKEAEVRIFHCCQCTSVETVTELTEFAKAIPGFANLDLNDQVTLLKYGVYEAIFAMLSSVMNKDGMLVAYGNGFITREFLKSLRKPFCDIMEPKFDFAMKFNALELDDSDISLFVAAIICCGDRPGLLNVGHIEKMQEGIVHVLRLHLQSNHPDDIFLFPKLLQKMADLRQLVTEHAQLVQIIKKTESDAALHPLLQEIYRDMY
Sequence of Nuclear receptor subfamily 1 group I member 2 (Rattus norvegicus) (Q9R1A7 whole entry, looked up): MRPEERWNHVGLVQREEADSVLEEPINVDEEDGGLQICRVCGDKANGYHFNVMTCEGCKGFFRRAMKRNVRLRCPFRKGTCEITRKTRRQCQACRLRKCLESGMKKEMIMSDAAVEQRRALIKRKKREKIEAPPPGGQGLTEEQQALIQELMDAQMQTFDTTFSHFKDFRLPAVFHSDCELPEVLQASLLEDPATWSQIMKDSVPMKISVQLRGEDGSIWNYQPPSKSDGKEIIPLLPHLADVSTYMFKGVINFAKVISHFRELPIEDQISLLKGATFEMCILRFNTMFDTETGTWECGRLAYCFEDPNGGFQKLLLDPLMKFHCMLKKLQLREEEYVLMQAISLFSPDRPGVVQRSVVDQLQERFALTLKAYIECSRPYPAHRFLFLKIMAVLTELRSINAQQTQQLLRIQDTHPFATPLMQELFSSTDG
Sequence of Vitamin D3 receptor (Homo sapiens) (P11473 whole entry, looked up): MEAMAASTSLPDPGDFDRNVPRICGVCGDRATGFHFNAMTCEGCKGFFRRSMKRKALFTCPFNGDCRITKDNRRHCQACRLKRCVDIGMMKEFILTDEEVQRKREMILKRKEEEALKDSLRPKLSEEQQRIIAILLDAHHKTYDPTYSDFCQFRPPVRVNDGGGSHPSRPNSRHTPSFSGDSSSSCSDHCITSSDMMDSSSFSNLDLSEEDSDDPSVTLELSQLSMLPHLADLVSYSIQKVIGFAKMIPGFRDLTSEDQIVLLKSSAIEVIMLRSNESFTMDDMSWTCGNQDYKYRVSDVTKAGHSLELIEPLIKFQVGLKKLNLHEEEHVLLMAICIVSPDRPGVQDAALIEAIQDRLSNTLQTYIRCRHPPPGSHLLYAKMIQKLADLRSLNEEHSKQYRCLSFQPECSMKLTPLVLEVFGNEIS
Sequence of Tumor necrosis factor (Homo sapiens) (P01375 whole entry, looked up): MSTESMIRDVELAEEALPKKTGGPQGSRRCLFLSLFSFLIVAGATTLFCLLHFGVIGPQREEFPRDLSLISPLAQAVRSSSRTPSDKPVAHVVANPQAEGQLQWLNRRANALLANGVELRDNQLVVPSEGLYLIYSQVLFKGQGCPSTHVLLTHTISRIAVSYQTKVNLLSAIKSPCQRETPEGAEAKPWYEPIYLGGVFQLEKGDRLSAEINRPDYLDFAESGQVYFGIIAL

Regarding `CC(C)(c1ccc(OCC2CO2)cc1)c1ccc(OCC2CO2)cc1` (stereo not given), the molecule was called inactive in [1], in [2], in [3], in assay [4], in [5] and in assay [6]. Also, the outcome in [7], in assay [8], in assay [9], in [12], in [13] and in assay [17] was inactive. For the same molecule, the Potency entry in assay [10] and in [14] was “inactive” each time. Further, the max response in assay [11] is 35.6%; in [19], -4.29% (inactive) and -0.125% (inactive); in assay [20], -1.73% (inactive) and 0.566% (inactive). Further, the activation in [15] is 1.86% (inactive) and -8.3% (inactive); in assay [16], -1.34% (inactive) and -1.67% (inactive); in [18], -0.167% (inactive) and 1.71% (inactive).
